Reference: PubChem BioAssay AID588591 (National Center for Advancing Translational Sciences (NCATS), 2011)
Screen size: about 390,000 compounds; about 4,700 (1.2%) were called active. Roughly 4% stayed inconclusive and do not appear here. The full list was thinned out, with actives kept by preference. A number with no mark means an inactive call. Calls come from the whole dose curve; as a rule, active = well fitted inhibition curve with a large enough effect; inconclusive = small, poorly fitted or top-dose-only effect, or another doubt; inactive = no such curve, though single readings can be large or run the other way.

target: DNA polymerase eta (Homo sapiens) (UniProt Q9Y253); assay: qHTS for Inhibitors of Polymerase Eta; details: recombinant Pol eta, fluorescent DNA replication assay; series mostly up to 114 µM; activity change, negative = inhibition: at the top concentration
Source text: The Y-family of DNA polymerases, such as Pol eta, are specifically involved in DNA repair. Pol eta copies undamaged DNA with a lower fidelity than other DNA-directed polymerases. However, it accurately replicates UV-damaged DNA; when thymine dimers are present, this polymerase inserts the complementary nucleotides in the newly synthesized DNA, thereby bypassing the lesion and suppressing the mutagenic effect of UV-induced DNA damage. […] Thus, while pol eta's (and most likely iota's) normal function is to protect humans against the deleterious consequences of DNA damage, under certain conditions they can have deleterious effects on human health. As a consequence, we propose to utilize a high throughput replication assay to identify small molecule inhibitors of pol eta. In a collaboration between the National Institute of Child Health & Human Development (NICHD) and NIH Chemical Genomics Center, a high-throughput, fluorescent screen was developed to screen the NIH Molecular Libraries Small Molecule Repository (MLSMR). This screen is used to identify inhibitors of pol eta. NIH Chemical Genomics Center [NCGC] NIH Molecular Libraries Probe Centers Network [MLPCN] MLPCN Grant: MH090825 Assay Submitter (PI): Roger Woodgate, NICHD)
Three microliters of reagents (buffer in column 3 and 4 as negative control and 10 nM Pol eta in columns 1, 2, and 5-48) were dispensed into a 1,536-well black solid-bottomed plate. Compounds (23 nL) were transferred via Kalypsys pin tool equipped with 1536-pin array. The plates were then incubated for 15 min at room temperature, and 1 µL substrate (50 nM final concentration) was added to start the reaction and kinetically read twice at 0 min and 10 min on the Viewlux reader
% is set by controls: 0 for no effect and ±100 for the full control effect; potency is the fitted concentration of half-maximal effect.

Chain of DNA polymerase eta (Homo sapiens) (Q9Y253 whole entry, looked up): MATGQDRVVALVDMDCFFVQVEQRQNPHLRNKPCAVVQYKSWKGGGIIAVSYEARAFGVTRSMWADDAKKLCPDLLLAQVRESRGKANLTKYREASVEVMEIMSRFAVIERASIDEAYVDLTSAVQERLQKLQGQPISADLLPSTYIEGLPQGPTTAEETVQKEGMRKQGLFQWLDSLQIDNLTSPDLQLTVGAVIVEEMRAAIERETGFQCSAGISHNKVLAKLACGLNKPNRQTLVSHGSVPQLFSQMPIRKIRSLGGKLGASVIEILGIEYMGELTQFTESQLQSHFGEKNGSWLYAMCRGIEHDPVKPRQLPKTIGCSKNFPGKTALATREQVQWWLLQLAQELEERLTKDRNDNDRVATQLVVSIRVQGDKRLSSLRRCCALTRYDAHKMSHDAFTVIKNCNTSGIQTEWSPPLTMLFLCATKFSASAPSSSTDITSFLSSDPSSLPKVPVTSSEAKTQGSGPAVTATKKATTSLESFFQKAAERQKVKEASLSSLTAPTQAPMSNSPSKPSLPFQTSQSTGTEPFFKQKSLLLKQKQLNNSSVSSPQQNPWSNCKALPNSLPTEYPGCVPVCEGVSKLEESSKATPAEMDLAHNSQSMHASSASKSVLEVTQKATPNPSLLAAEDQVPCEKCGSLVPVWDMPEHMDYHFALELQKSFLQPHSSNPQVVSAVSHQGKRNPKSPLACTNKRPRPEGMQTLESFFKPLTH

SMILES | Potency | activity change, negative = inhibition [%]
Cc1ccc(S(=O)(=O)NCc2nc3nc(C)cc(C)n3n2)cc1 |  | -23
Clc1ccccc1CSc1nnc(-c2ccco2)c(-c2ccco2)n1 | 25.1 µM (active) | 
CC1=NN(c2ccc(Cl)c(C(=O)O)c2)C(=O)/C1=C/c1ccc(-c2ccccc2[N+](=O)[O-])o1 | 20 µM (active) | 
Cc1ccccc1-c1nc(SCC(=O)N(C)c2ccccc2)c2c(=O)n(C)c(=O)n(C)c2n1 |  | -25
Cc1ccc(N(Cc2ccccc2O)C(=O)c2ccccc2F)cc1 |  | -15.5
COCCNC(=S)Nc1cc(S(=O)(=O)N2CCOCC2)ccc1N1CCCCC1 |  | -3.75
CCOc1ccc(S(=O)(=O)N2CCC(C(=O)NCc3ccccn3)CC2)cc1Cl |  | 2.78
CCOc1ccc(N(CC)S(=O)(=O)N2CCCC(C(=O)NCc3ccc(Cl)cc3)C2)cc1 (stereo not given) |  | -12.2
COc1ccc(N(C)C(=O)C2CCN(S(=O)(=O)c3cc(Br)cc4c3N(C(C)=O)CC4)CC2)cc1 |  | -9.98
Cc1ccc2onc(CC(=O)N3CCN(c4ccc(Cl)cc4)CC3)c2c1 |  | -15.9
Cc1ccc2oc3c(c(=O)c2c1)C(c1ccc([N+](=O)[O-])cc1)N(CCCN1CCOCC1)C3=O (stereo not given) |  | -9.44
CCOc1ccc(NC(=O)Cn2c(C)ccc(C#N)c2=O)cc1 |  | -5.41
C=C1c2c(Cl)ccc(O)c2C(O)=C2C(=O)[C@]3(O)C(O)=C(C(N)=O)C(=O)[C@@H](N(C)C)[C@@H]3[C@@H](O)C12 (stereo not given in full) | 35.5 µM (active) | 
Cc1ccc(O)c(NC(=O)CCS(=O)(=O)c2nc(-c3ccc4c(c3)OCO4)cc(C(F)(F)F)n2)c1 |  | -27.9
Cc1ccc(Cl)cc1-n1ncc2c(N3CCC(C(N)=O)CC3)ncnc21 |  | -16.5
COc1ccc2c(c1)Cc1sc(NC(=O)c3ccccc3Br)nc1-2 |  | -17.5
COc1ccccc1NC(=O)Cn1cnc2ccc(S(=O)(=O)N3CCC(C)CC3)cc2c1=O |  | -21.9
COc1ccccc1-n1c(SCC(=O)O)nc2sc3c(c2c1=O)CCC3 |  | -12.3
O=C1Nc2ccc([N+](=O)[O-])cc2C1=Nc1cccc(CO)c1 | 20 µM (active) | 
CSc1ccc(CCNC(=O)c2cnn(-c3ccccc3)c2-n2cccc2)cc1 |  | -21.5
CCS(=O)(=O)C1=NSC2=NC(=O)/C(=C\c3ccc(OS(=O)(=O)c4ccccc4)cc3)C(=N)N21 | 20 µM (active) | 
COc1ccc(C2C(=O)N(C3CCCCC3)CC(=O)N2Cc2ccccc2Cl)cc1OC (stereo not given) |  | -3.95
CC(=O)c1ccc(NC(=O)CSc2c(C(C)C)cnc3c2c(=O)n(C)c(=O)n3C)cc1 |  | -13.3
CCOC(=O)C1=C(C)OC(N)=C(C#N)C1c1cncc(-c2ccc(F)cc2)c1 (stereo not given) |  | -10.5

SMILES | Potency | activity change, negative = inhibition [%]
O=C(O)C1CCN(c2ccc([N+](=O)[O-])cc2[N+](=O)[O-])CC1 | 25.1 µM (active) | 
O=c1n(Cc2cccc(C(F)(F)F)c2)c2ccccc2c2nc(-c3ccccc3)nn12 |  | -12.8
CCC(=O)N1CCc2cc(CNS(=O)(=O)c3ccc(Br)s3)ccc21 |  | -3.15
CC1CCN(c2ccc(C(=O)NCc3ccc4c(c3)OCO4)cc2[N+](=O)[O-])CC1 |  | -26.9
Cc1ccc(S(=O)(=O)N2CCCC2C(=O)OCc2nc3sc(C)c(C)c3c(=O)[nH]2)cc1 (stereo not given) |  | -8.42
O=C(NCc1ccccc1)C1=C[C@@H](c2ccccc2)C[C@@H](OCCCCO)O1 |  | -19.4
Cc1cc(C(=O)N/N=C/c2ccc(O)c([N+](=O)[O-])c2)c(C)n1-c1ccc(F)cc1 | 8.91 µM (active) | 
Cc1c(CCC(=O)N[C@@H](CC(C)C)C(=O)O)c(=O)oc2c(C)c3oc4c(c3cc12)CCCC4 |  | -9.53
COc1ccc(Br)cc1/C=N/Nc1ccc(S(=O)(=O)Nc2ccccc2C(=O)O)cc1[N+](=O)[O-] | 15.8 µM (active) | 
CC(C)C(=O)Nc1nc2c(s1)CC(C(C)(C)C)CC2 (stereo not given) |  | -18.3
COc1cc(NC(=O)COC(=O)c2ccc([N+](=O)[O-])s2)cc(OC)c1OC | 50.1 µM (active) | 
CCOc1ccc(CCNC(=O)CN(c2ccc(C)cc2)S(=O)(=O)N(C)C)cc1OCC |  | -20.3
Cc1c(C(=O)NC2CCCCC2)oc2ccccc12 |  | -2.89
CCc1cc(C(=O)Nc2nnc(C3CC3)s2)sc1C | 50.1 µM (active) | 
CCc1cc2c(cc(C(=O)OC)n2Cc2nc(-c3ccc(C)cc3)oc2C)s1 |  | 6.26
CCC(CC)c1nn2cc(-c3ccccc3)nc2s1 |  | -11.7
CCCCNC(=O)c1cc(-c2ccc(Cl)c(Cl)c2)on1 |  | -6.17
CCOC(=O)C1C(=O)C=C(c2ccc(OC)cc2)CC1c1ccco1 (stereo not given) |  | -5.95
C#CCOCCOCCOCCNc1nc(N2CCN(C(=O)C([C@@H](C)CC)n3cc(C(N)COC(=O)C(F)(F)F)nn3)CC2)nc(N2CCN(C(=O)[C@H](CCCCN)n3cc(C(N)CC(C)C)nn3)CC2)n1 (stereo not given in full) |  | -1.59
N#Cc1ccc(/C=C2\CCn3c2nc2cc(C(=O)O)ccc2c3=O)cc1 |  | -14.4
CC1CCN(c2ccc(C(=O)Nc3nnc(C4CC4)s3)cc2[N+](=O)[O-])CC1 |  | -2.8
COc1ccc(CCNc2ncnc3onc(-c4ccc(Cl)cc4)c23)c(OC)c1 |  | -16.4
NC(=O)CCN1CCN(S(=O)(=O)/C=C/c2ccccc2)CC1 |  | 11.3
COc1ccc(C(=O)Nc2onc3c2CCCC3)cc1 |  | -17.3

SMILES | Potency | activity change, negative = inhibition [%]
Cc1ccc(S(=O)(=O)N2CCOCC2)cc1NC(=O)c1ccncc1 |  | -10.2
COCCCNc1nc2c(-c3cccc(C(F)(F)F)c3)nnn2c2ccccc12 |  | -9.1
CCOC(=O)c1c(NC(=O)CSc2nnc(CN3CCOCC3)n2C)sc2c1CCCC2 |  | -21.9
COc1ccc(C)cc1N(C)C(=O)c1c(C)oc2ncnc(N3CCOCC3)c12 |  | 1.72
CCOc1ccccc1C(=O)Nc1ccc2c(c1)N(C)C(=O)c1ccccc1S2 |  | -13.7
COc1ccc(CNC(=O)Cc2coc3ccc(C(C)C)cc23)cc1 |  | -8.76
N#Cc1ccc(C2=CC(=O)C[C@H](c3ccc(Cl)cc3)C2)cc1 |  | -13.2
Cc1ccc(S(=O)(=O)c2nc(-c3cccs3)oc2N2CCCCC2)cc1 |  | -5.32
COC(=O)C1=C(C)NC2=C(C(=O)c3ccccc32)C1c1ccc(-c2ccc(C(=O)O)cc2)o1 (stereo not given) | 31.6 µM (active) | 
Cn1c(=O)c2ccccc2n(CC(=O)Nc2ccc3c(c2)OCCO3)c1=O |  | 0.575
CCOC(=O)c1c(N)n(-c2cccc(C)c2C)c2nc3ccccc3nc12 |  | -6.46
COc1cc([C@H](Cc2ccccc2)NC(C)=O)oc(=O)c1 | 20 µM (active) | 
O=C(CSc1ncc(S(=O)(=O)c2ccc(Br)cc2)c(=O)[nH]1)Nc1ccc2c(c1)OCCO2 |  | -18.1
Cc1ccccc1C(=O)N1CCC(C(=O)Oc2ccc(C#N)cc2)CC1 |  | 6.45
COc1ccc(-c2nn3c(=O)cc(CN4CCN(C(=O)c5ccc(OC)c(OC)c5)CC4)nc3s2)cc1 |  | -13.7
Cc1oc(-c2ccccc2F)nc1CN1CCC(C(=O)NCCc2ccc(Cl)cc2)CC1 |  | 0.184
COc1ccc(SCc2cc(=O)c3ccc(C)c(C)c3[nH]2)cc1 |  | -3.7
NS(=O)(=O)c1cc(C(=O)OCC(=O)NNC(=O)c2ccccc2)ccc1Cl |  | -1.41
Cc1c(C)n(Cc2ccc(Cl)cc2)c2ccc(C(=O)N3CCN(c4ccccc4F)CC3)cc12 |  | 0.854
CCC(=O)N1CCc2cc(S(=O)(=O)NCCC(=O)Nc3cccc(C)c3C)ccc21 |  | -11
Cc1ccccc1NC(=O)CN1C(=O)N/C(=C\c2cccn2-c2cccc(C(=O)O)c2)C1=O | 3.16 µM (active) | 
O=C(CCc1ccccc1)NCCc1cccs1 |  | -16.9
COc1ccccc1N1CCN(CCCNC(=O)c2cnn(-c3ccccc3Cl)c2C2CCN(C(=O)OC(C)(C)C)CC2)CC1 |  | -19.7
Cn1nnnc1SCc1cc(=O)[nH]c2ccccc12 |  | -4.32

SMILES | Potency | activity change, negative = inhibition [%]
CCNC(=O)CC1C(=O)N(c2ccc(F)cc2)C(=O)N1Cc1ccc(C)cc1 (stereo not given) |  | -12.7
CCOC(=O)Cn1c(=O)n(-c2ccccc2OC)c2nc(-c3cccc(F)c3)nc(C(N)=O)c21 |  | -17
COc1cccc(NC(=O)CSC2=Nc3ccccc3C3=NC(CC(=O)NC4CCCCC4)C(=O)N23)c1 (stereo not given) |  | -0.885
O=C(O)c1ccc2c(=O)n3c(nc2c1)/C(=C/c1ccc(OC(F)F)cc1OC(F)F)CC3 |  | -17.6
Cc1ccc(C)c(NC(=O)CSC2=Nc3ccccc3N=C(c3ccc(F)cc3)C2)c1 |  | -6.54
O=C(c1cc2c(s1)CCC2)N1CCN(c2ccccc2)CC1 | 10 µM (active) | 
CCN(CC)S(=O)(=O)c1ccc2c(c1)nc(CN(C)C(=O)Nc1ccc(Cl)cc1)n2C |  | -11
Cc1ccc(CNC(=O)CSC2=Nc3ccccc3C3=NC(C)C(=O)N23)cc1 (stereo not given) |  | -3.8
Cc1ccc(OCC(=O)Nc2ccc(OCc3cc(=O)n4c(C)csc4n3)cc2)cc1C |  | -20.4
CCCN1CCN(C(=O)Cn2ncc3ccccc32)CC1 | 25.1 µM (active) | 
CCCc1cc(=O)[nH]c(SCC(=O)Nc2ccc(C(=O)Nc3ccccc3OC)cc2)n1 |  | -11.5
COc1ccc(NC(=O)CSc2nc3ccccc3[nH]2)cc1 |  | -14.9
CCCCSc1ncnc2c1sc1nc(N3CCOCC3)c3c(c12)CCCC3 |  | -16
CCCCc1nn2c(=O)cc(COC(=O)c3ccccc3NC(=O)C(C)(C)C)nc2s1 |  | -9.36
O=C(Nc1ccc2cn[nH]c2c1)c1ccc(S(=O)(=O)N2CCOCC2)cc1 |  | -2.8
C=CCn1c(=S)[nH]c2scc(-c3ccco3)c2c1=O | 17.8 µM (active) | 
CC(=O)c1ccc(S(=O)(=O)N2CCN(C(=O)/C=C/c3ccc4ccccc4n3)CC2)cc1 | 39.8 µM (active) | 
Cc1oc2c(C)c3oc(=O)c(CC(=O)N[C@@H](CC(C)C)C(=O)N[C@@H](Cc4ccccc4)C(=O)O)c(C)c3cc2c1C | 20 µM (active) | 
O=c1cc(CSc2ncn[nH]2)[nH]c2ccc(F)cc12 |  | -5.87
O=C1NN(c2ccccc2)C(=O)/C1=C/c1ccc(-c2cccc(C(=O)O)c2)o1 | 20 µM (active) | 
Cn1nnc2c(N3CCN(c4ccccc4)CC3)ncnc21 |  | -4.1
COc1ccc(-c2nc3c4ccccc4n(CC(=O)Nc4ccc(C(C)=O)cc4)c(=O)n3n2)cc1 |  | -3.59
CCc1cccc(NC(=O)c2cnc(N3CCOCC3)c3ccccc23)c1 |  | -24.7
